Laboratory results: PubChem BioAssay AID485314 (National Center for Advancing Translational Sciences (NCATS), 2010)
Screen size: about 340,000 compounds; about 4,500 (1.3%) were called active. About 5% were inconclusive and are not listed. Calls follow the shape of the dose curve; as a rule, active = well fitted inhibition curve with a large enough effect; inconclusive = small, poorly fitted or top-dose-only effect, or another doubt; inactive = no such curve, though single readings can be large or run the other way. The sample as a whole holds a higher share of actives than the screen did.

target: DNA polymerase beta (Homo sapiens) (UniProt P06746); test: qHTS Assay for Inhibitors of DNA Polymerase Beta; settings: Pol beta primer extension/strand displacement, fluorescence kinetic; series mostly up to 114 µM; activity change, negative = inhibition: at the top concentration
Text: The base excision repair system in human cells is a target for therapeutic modulation of the response to irradiation treatment and DNA-damaging drugs. A key enzyme in this system is the bi-functional DNA polymerase known as DNA polymerase Beta (Pol Beta). The following is a homogeneous kinetic assay to study the primer extension and strand-displacement reaction catalyzed by pol beta.
A stepwise description of the 1536-well assay is shown in next Table. Three microliters of reagents (buffer in column 3 and 4 as negative control and 10 nM Pol beta in columns 1, 2, and 5-48) was dispensed into 1,536-well black solid-bottomed plate. Compounds (23 nL) were transferred via Kalypsys pin tool equipped with 1536-pin array (10 nL slotted pins, V&P Scientific, San Diego, CA). The plates were incubated for 15 min at room temperature, and 1 uL substrate (50 nM final concentration) were added to start the reaction and immediately read at 0 min read on Viewlux reader. The plate were further incubated for 10 min at room temperature, and then read on Viewlux again. Throughout the screen, reagent bottle and all liquid lines were chilled and made light-tight to minimize reagent degradation. All screening operations were performed on a fully integrated robotic system (Kalypsys, San Diego, CA) containing one RX-130 and two RX-90 anthropomorphic robotic arms (Staubli, Duncan, SC). Library plates were screened starting from the lowest and proceeding to the highest concentration, and a double-dipping step of the highest concentration was required to access higher concentrations of compounds. Vehicle-only plates, with DMSO being pin-transferred to the entire column 5-48 compound area, were inserted uniformly at the beginning and the end of each library in order to monitor for and record any shifts in the background, which can be affected by reagent dispensers or loss in enzyme activity overtime. Screening data were corrected, normalized, and concentration-effect relationships were derived by using publicly-available curve fitting algorithms developed in-house (http://ncgc.nih.gov/pub/openhts). A four parameter Hill equation was fitted to the concentration-response data by minimizing the residual error between the modeled and observed responses.
% is scaled to controls: 0 for no effect and ±100 for the full control effect; potency is read from the fitted curve at half-maximal effect.

SMILES | activity change, negative = inhibition | Potency
Cc1cc(C=C2C(=O)NC(=O)NC2=O)c(C)n1-c1ccncc1 | -12.2% (inactive) | 
COc1ccccc1N=C1SCCCN1C | 2.97% (inactive) | 
Cc1nc2ccccc2c(=O)n1-c1ccc(Cl)cc1Cl | 47.9% (inactive) | 
Cc1ccc(-c2nn(CCC#N)cc2C(=O)O)cc1C | 11.6% (inactive) | 
C[N+]12CN3CN(CN(C3)C1)C2 | 36.4% (inactive) | 
Cc1cc2ccccn2c1C(C[N+](=O)[O-])c1c(F)cccc1Cl (stereo not given) | 26.7% (inactive) | 
Cc1ccc(-n2c(/C=C/c3cccc(C(F)(F)F)c3)nc3ccccc3c2=O)cc1 | -1.25% (inactive) | 
O=C1NC(=O)N(Cc2ccco2)C(=O)/C1=C\c1cccn1CCOc1ccccc1 | 9.43% (inactive) | 
O=C1NC(=O)N(c2ccccc2)C(=O)/C1=C/c1ccc([N+](=O)[O-])s1 | -41.5% (inactive) | 
O=Cc1cn(Cc2ccc(F)cc2Cl)c2ccccc12 | -14.2% (inactive) | 
CC(C)(C)c1ccc(CN2C(=O)CN=C(c3ccccc3)c3ccccc32)cc1 | 1.27% (inactive) | 
COc1ccc(CN2C(=O)NC(=O)/C(=C\c3ccc(OC)c(OC)c3OC)C2=O)cc1 | -16% (inactive) | 
COc1ccc2c3c1O[C@H]1C[C@@H](O)C=C[C@@]31CCN(C)C2 | 11.5% (inactive) | 
Cc1nnc(NC(=O)c2cccn(Cc3cccc(F)c3)c2=O)s1 | 9.23% (inactive) | 
Cc1cccc(Cn2cccc(C(=O)Nc3ccc4c(c3)OCCO4)c2=O)c1 | 0.23% (inactive) | 
COc1ccc(N2C(=O)/C(=C/c3ccco3)C(=O)NC2=S)cc1 |  | 2.82 µM (active)
COc1cccc(N2C(=O)NC(=O)/C(=C\c3cn(C)c4ccccc34)C2=O)c1 | -23% (inactive) | 
CCOc1ccc(-c2cc(C)n3nc(C(=O)Nc4ccc(C)c(C)c4)cc3n2)cc1 |  | 8.91 µM (active)
Cc1ccc(NC(=O)N(Cc2ccc3c(c2)OCO3)C2CCN(Cc3ccccc3)CC2)cc1F | -0.703% (inactive) | 
C=CCN1CCC23c4c5ccc(O)c4O[C@H]2C(=O)CC[C@@]3(O)C1C5 (stereo not given in full) | 16.9% [at 57.1 µM] (inactive) | 

SMILES | activity change, negative = inhibition | Potency
CCOCCc1c(O)[nH]c(=S)[nH]c1=O |  | 35.5 µM (active)
CCN1CCN(c2nc3c(c(=O)[nH]2)CCC3)CC1 | 40.3% (inactive) | 
Cc1ccccc1N1C(=O)NC(=O)/C(=C\c2cc(C)n(C)c2C)C1=O | 3.72% (inactive) | 
Cc1cccc(N2C(=O)NC(=O)/C(=C\c3cnn(-c4ccccc4)c3)C2=O)c1 |  | 39.8 µM (active)
Cc1c(C(=O)O)cccc1-n1c(C)cc(/C=C2\C(=O)NC(=O)N(c3ccc4c(c3)OCO4)C2=O)c1C |  | 11.2 µM (active)
O=C1NC(=O)N(c2ccc(F)cc2)C(=O)/C1=C/c1ccc2c(c1)CCCN2Cc1ccccc1 | -25.1% (inactive) | 
COc1ccccc1N=Nc1c(O)[nH]c(=S)[nH]c1=O | -3.75% (inactive) | 
O=C1CC(=O)N(Cc2ccccc2)C(=O)N1CCCCCCN1C(=O)CC(=O)N(Cc2ccccc2)C1=O |  | 28.2 µM (active)
CCN(CC)C(=O)c1ccc(NC(=O)c2sccc2-c2ccccc2)cc1 | -0.659% (inactive) | 
C=CCN(CC=C)C(=O)Nc1ccc(OCC)cc1 | -8.07% (inactive) | 
N[C@@H](Cc1c[nH]c2ccccc12)c1nnc(SCc2c(F)cccc2Cl)o1 | 4.81% (inactive) | 
Cc1cc(/C=C2/C(=O)NC(=O)N(Cc3ccco3)C2=O)c(C)n1-c1ccc(C(=O)O)cc1 |  | 17.8 µM (active)
CN(C)c1ccc(/C=C2\CC3C4CC=C5CC(O)CCC5(C)C4CCC3(C)C2=O)cc1 (stereo not given) | 15.5% (inactive) | 
CCOC(=O)c1ncn2c1[C@@H]1CCCN1C(=O)c1cc(OC)ccc1-2 | 12% [at 57.1 µM] (inactive) | 
O=C(CN1CCCC1=O)NCCc1ccccc1 | 0.404% (inactive) | 
COc1ccccc1N1CCN(C(CNC(=O)Oc2ccccc2)c2cccnc2)CC1 (stereo not given) | 21.6% (inactive) | 
OC(Cn1c2ccccc2c2ccccc21)C[n+]1ccccc1 (stereo not given) | 38.7% (inactive) | 
O=C(OCC1O[C@@H](OC(=O)c2cc(O)c(O)c(O)c2)[C@@H](OC(=O)c2cc(O)c(O)c(O)c2)[C@@H](OC(=O)c2cc(O)c(O)c(O)c2)[C@@H]1OC(=O)c1cc(O)c(O)c(O)c1)c1cc(O)c(O)c(O)c1 (stereo not given in full) |  | 0.158 µM (active)
NCCc1c[nH]c2ccc(O)cc12 | 11.3% [at 57.1 µM] (inactive) | 
CCCCN1C2CCC1CC(OC(c1ccc(F)cc1)c1ccc(F)cc1)C2 (stereo not given) | 16.4% [at 57.1 µM] (inactive) | 
